# Bioassay records from PubChem BioAssay.
# Hits are enriched below; roughly 19% of the tested compounds scored in any of these assays.
# DT40 TDP1 CPT = growth inhibition of DT40 Tdp1-/-;hTDP1 cells with camptothecin (screen for TDP1 inhibitors) | 420,000 compounds, 12% hits | Potency, µM (doses to about 46.2 µM), for the others: at the top dose activity change, negative = growth inhibition, hits mostly inhibitors | chicken DT40 Tdp1-/-;hTDP1 cells + 20 nM CPT, ATP luminescence, 48 h; further: potency means the concentration at half of the fitted maximal effect; nearly all actives have a fitted effect of over 55% in size
#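 Chicken DT40 Tdp1-/- cells complemented with human TDP1, 400 cells/well, exposed to compounds plus 20 nM camptothecin for at least 48 h at 37 C; viability read as ATP content by CellTiter-Glo luminescence.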
# HT1080 IDH1KD tx = HT-1080 IDH1 knockdown cell toxicity (counter line). AID 686971. 360,000 compounds, 2% hits. Potency, µM (series often up to 46.1 µM), for inactives: at the highest dose activity, negative = toxicity, actives largely listed as cytotoxic. HT-1080 IDH1 knockdown viability, ATP luminescence, 48 h;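 further: potency means the concentration at half of the fitted maximal effect; 0% = DMSO wells and -100% = cell-free medium wells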
#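 HT-1080-IDH1KD cells (IDH1 knocked down), 750/well in RPMI with 5% FBS, treated with compound 48 h at 37 degrees C. Viability by CellTiter-Glo luminescence, normalised to DMSO and no-cell wells; concentration-response curves classed.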
# DT40 TDP1 no CPT = qHTS for Inhibitors of human tyrosyl-DNA phosphodiesterase 1 (TDP1): qHTS in cells in absence of CPT; 420,000 compounds, 15% hits; AID 686978, 2013; DT40 Tdp1-/- hTDP1 cells, no CPT, ATP luminescence, 48 h; Potency, µM (doses to about 46.2 µM), without a hit: at the highest dose activity change, negative = growth inhibition, actives largely listed as inhibitors; further: potency means the concentration at half of the fitted maximal effect; nearly all actives have a fitted effect of over 55% in size
#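 Luminescent ATP content (CellTiter-Glo) served as the growth readout. Knockout chicken DT40 cells expressing human TDP1 were exposed to compounds without camptothecin for a minimum 48 hr at 37 °C.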
# HT1080-NT tox = kills 2HG-producing HT-1080-NT fibrosarcoma cells | 360,000 compounds, 1.6% hits | HT-1080-NT fibrosarcoma viability, CellTiter-Glo ATP luminescence, 48 h | Potency, µM (highest dose often 46.1 µM), for inactives: top-dose activity, negative = less viability, actives largely listed as cytotoxic;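 further: NT is the 2HG producing partner of a matched IDH1 knockdown line; potency means the concentration at half of the fitted maximal effect; 0% = DMSO-treated cells and -100% = media-only wells without cells; nearly all actives have a fitted effect of over 55% in size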
#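 HT-1080-NT; 750 cells/well; 5% FBS RPMI; 48 h compound, 37 degrees C; CellTiter-Glo luminescence; curve fitting and curve-class assignment.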
# IL1B secr inh = inhibitors of inflammasome signaling (IL-1 beta secretion); THP-1 LPS/ATP IL-1B secretion, AlphaLISA, 16 h; hits give low values; activity change, % at 57.5 µM; 360,000 compounds, 4.7% hits; in the data active means activity change below about -50%; inconclusive means mostly about -30% to -49%
#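 THP-1 cells pretreated 1 hr with compounds (up to 57.5 uM final), then stimulated with LPS (250 ng/mL final) plus ATP (1.25 mM final); secreted IL-1B measured by AlphaLISA after 16 hr, decreased signal indicating inhibition.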
# Starred values were filed as active, the others as inactive; ? = inconclusive; nt = not tested or not shown; ! = not active in a repeat; [ ] = another dose, or the depositor's remark. Unless noted, the call rests on the fitted dose curve; in most records, active means well fitted curve in the direction sought with a large enough effect; inconclusive means small, poorly fitted or top-dose-only effect, or another doubt; inactive means no such curve, though single readings can be large; an effect the other way counts as inactive or inconclusive. Unless noted, on the % scale 0 is the no-effect control and ±100 the full control effect.
SMILES,DT40 TDP1 CPT,HT1080 IDH1KD tx,DT40 TDP1 no CPT,HT1080-NT tox,IL1B secr inh
CCCCn1c(N)c(N(CC(C)C)C(=O)CCC2CCCCC2)c(=O)[nH]c1=O,2.6%,-2.9%,-3.0%,0.0%,-3.8
CCOC(=O)c1c(NC(=O)COC(=O)c2nc(Cl)ccc2Cl)sc(C(=O)NC)c1C,-5.3%,14.1%,-26.5%,15.7%,8.4
CCN(CC(=O)Nc1ccc(Br)cc1)C(=O)c1nc2nc(C)cc(C)n2n1,-1.4%,1.6%,21.8%,-3.5%,11.8
COc1ccc(C2(CNC(=O)C(=O)Nc3ccccc3C)CCCC2)cc1OC,23.1µM*,nt,18.4µM*,nt,nt
CCOc1ccc(-c2cc(OC(=O)c3ccc(F)cc3)c3c(C)oc(C)c3c(=O)c2)cc1,?,nt,16.4µM*,nt,nt
COC(=O)c1ccc(CC2(C)C(=O)Nc3ccc(-c4cccc(C(F)(F)F)c4)cc32)o1 (stereo not drawn),?,?,16.4µM*,?,-24.1
CC(C)NC(=O)N1CCC2(CC1)CCN(C(=O)c1ccco1)CC2,8.6%,nt,1.5%,nt,nt
CSc1cccc(NC(=O)c2ccc3c(c2)CCCN3S(C)(=O)=O)c1,16.4µM*,nt,?,nt,nt
CCOc1ccc(-n2c(C)cc(/C=N/Nc3nc(C)cc(=O)[nH]3)c2C)cc1,16.4µM*,6.4%,11.6µM*,0.5%,-3.2
O=c1nc(-c2ccccc2)c2cc(Cl)ccc2[nH]1,?,3.4%,1.3µM*,-3.7%,-19.1
CCOC(=O)C1CCN(c2ncnc3c2[nH]c2cccc(OC)c23)CC1,?,-10.8%,25.9µM*,-7.1%,?
COc1cc(Cn2c3ccc(NC(=O)CC(C)C(F)(F)F)cc3c(=O)n2C)ccc1F (stereo not drawn),?,-0.4%,16.4µM*,7.7%,-14.2
Clc1ccc(SCc2csc(N3CCOCC3)n2)cc1,-0.9%,-4.0%,-29.0%,-12.5%,-16.1
Cc1ccccc1CN1C(=O)C(O)(CC(=O)c2ccccc2)c2cc(Cl)ccc21 (stereo not drawn),-101.7%,nt,?,nt,nt
O=C(C/C=N\OCc1ccc([N+](=O)[O-])cc1)Nc1ccc(Br)cc1,-20.1%,-8.8%,-26.0%,-1.3%,0.4
CC(=O)Nc1cc(-c2ccc(N(C)C)cc2)cn2c(-c3ccc(F)cc3)cnc12,?,?,?,?,-5.7
Cc1c(C(=O)NCc2ccc(Cl)cc2)oc2ccc3c(c12)C(=O)CC(C)(C)O3,?,nt,14.6µM*,nt,nt
CC(=O)OCC(C)n1[nH]c2ccccc2c1=O (stereo not drawn),10.5%,1.8%,5.1%,25.2%,3.5
COCC(=O)N1CCC2(CC1)CN(Cc1ccccc1OC)C2,-86.1%,nt,?,nt,nt
CCOC(=O)N1CCN(S(=O)(=O)c2ccc3c(c2)CCN3C(=O)C2CCC2)CC1,?,-12.6%,?,-6.6%,-9.6
COCCNC(=S)Nc1ccccc1Cc1ccccc1,2.2%,3.4%,13.8%,5.3%,0.0
O=S(=O)(c1cccs1)N1CCN(c2ccc(Cl)cc2)CC1,6.3%,1.4%,-23.2%,-8.1%,-11.1
CCOC(=O)C1=C(CN2CC(C)CC(C)C2)NC(=O)NC1c1ccc2c(c1)OCO2 (stereo not drawn),?,-3.9%,25.9µM*,-27.3%,0.0
COc1ccccc1OCC(=O)NNC(=O)c1c(-c2ccccc2Cl)noc1C,?,-14.9%,-3.1%,-9.3%,18.6
Cc1cc(C)n2c(Nc3ccccc3)c(-c3ccccc3)nc2n1,16.4µM*,nt,?,nt,nt
SMILES,DT40 TDP1 CPT,HT1080 IDH1KD tx,DT40 TDP1 no CPT,HT1080-NT tox,IL1B secr inh
Cc1nc2ccc(S(=O)(=O)Nc3cc(-c4nc5cccnc5s4)ccc3C)cc2s1,?,?,20.6µM*,?,42.0
CCN(CCCNC(=O)C1CCC(=O)N1Cc1ccc(C)cc1)c1cccc(C)c1 (stereo not drawn),13µM*,-1.8%,23.1µM*,-3.8%,-4.4
COCCCNC(=O)c1ccccc1-c1cc(C)no1,0.9%,19.7%,6.7%,10.1%,14.4
CC(=O)c1ccccc1OCCOCCOCCOc1ccccc1C(C)=O,18.4µM*,0.1%,?,-3.5%,-16.1
O=C(Nc1cccnc1)c1cccs1,0.326µM*,?,0.366µM*,-13.1%,21.5
C[N+]1(CC(=O)c2ccc(O)c(O)c2)CCOCC1,?,nt,-16.6%,nt,nt
Cc1ccc(C(=O)n2cnnc2N)cc1,8.7%,-2.9%,-12.8%,-8.4%,4.1
CCOc1ccc(CNC(=O)c2ccc3c(Cl)c4c(nc3c2)CCCC4)cc1,20.6µM*,nt,-67.9%,nt,nt
Cc1ccc(NC(=O)c2cnccn2)cc1S(=O)(=O)N1CCCCCC1,?,-13.5%,23.1µM*,-4.7%,14.3
Cc1[nH]n(-c2nc(-c3ccc(Cl)cc3)cs2)c(=O)c1N=Nc1ccc(O)cc1,2.59µM*,-24.4%,5.8µM*,?,-51.4*
COc1ccccc1CNC(=O)CC(c1ccc(OC)c(OC)c1)N1Cc2ccccc2C1=O (stereo not drawn),-9.6%,nt,?,nt,nt
c1ccc(Nc2nc(NCc3ccco3)nc3nccnc23)cc1,-2.7%,16.9%,-25.6%,18.0%,nt
O=C(NCCCCNC(=O)c1ccccc1F)c1ccccc1F,-0.4%,5.7%,?,9.6%,6.8
CCC(Oc1ccccc1)C(=O)N[C@@H]1C(=O)N2[C@@H]1SC(C)(C)[C@@H]2C(=O)O (stereo partly drawn),0.3%,nt,0.4%,nt,nt
Cc1cc(C)n(-c2nc(NCCCN(C)C)c3c4c(sc3n2)CCCC4)n1,?,?,?,14.6µM*,-28.4
Cc1ccc(-c2nc(C3CCN(S(=O)(=O)c4ccc(C(C)(C)C)cc4)CC3)no2)cc1,?,7.6%,?,2.9%,0.0
CN(CCC#N)C(=O)COC(=O)c1cc(Cl)cc(Cl)c1N,-19.5%,0.4%,-1.9%,1.0%,-5.2
CC(/C=C/c1ccc(C)o1)=C\C(=O)O,11.6µM*,-3.7%,18.4µM*,4.7%,-18.4
CCN(CC)c1nc(C#N)nc(N2CCOCC2)n1,10µM*,nt,10µM*,nt,nt
COc1cc([N+](=O)[O-])cc(/C=N/NC(=O)c2cncc(Br)c2)c1O,4.61µM*,-4.3%,18.4µM*,-2.7%,73.8
CNC(=O)c1ccc(NC(=O)c2nsc3ccccc23)cc1,-9.7%,nt,?,nt,nt
CC(C)(C)OC(=O)N1CCC[C@H]1c1nnc(SCc2ccc(Cl)cc2Cl)o1,?,?,14.6µM*,-29.9%,?
NS(=O)(=O)c1ccc(N2CCN(CCOc3ccc(Cl)cc3)CC2)nc1,?,-1.6%,14.6µM*,?,-10.9
O=C(CSc1nc2ccccc2c(=O)n1Cc1ccco1)NCc1ccco1,?,8.5%[9.24 µM],?,-8.1%,-6.2
O=C1NC(c2ccccc2)(C(F)(F)F)C(=O)N1Cc1cccnc1 (stereo not drawn),-2.0%,-0.1%[9.24 µM],-27.2%,4.9%,6.4
